From PubChem BioAssay
Shiga inhibitor: Shiga toxin inhibition | inhibition, % at 38.7 µM | hit rate 9.2% among 290,000 | Vero cells, Shiga toxin protein synthesis inhibition reporter; in the data active = inhibition mostly above about 28%, no sharp cut-off; inactive = mostly below about 43%; note: 0% is about no effect
CHX counter: affects cycloheximide protein synthesis inhibition readout, counter-screen. cell reporter, cycloheximide protein synthesis inhibition counterscreen. max response, %. hit rate 12% among 300,000. AID 2314; in the data active = max response mostly above about 13%, no sharp cut-off; inactive = mostly below about 14%; note: read at 38.3 µM for the half of the compounds with a filed dose; 0% is about no effect
Pf growth 48h: inhibits P. falciparum growth in the first generation, 48 h | P. falciparum luciferase growth in erythrocytes, 48 h | Potency, µM (highest dose often 28.7 µM), inactives show top-dose activity change, negative = inhibition, actives largely listed as inhibitors | hit rate 5.9% among 310,000; note: potency is the fitted concentration of half-maximal effect; % is set by controls: 0 for no effect and ±100 for the full control effect
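Firefly luciferase activity from engineered P. falciparum reports growth; inhibitors lower the luminescent signal. Cultures contained 2% hematocrit erythrocytes at 0.1% final parasitemia.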
Pf growth 96h: inhibits malaria parasite growth, 96 h | P. falciparum luciferase reporter growth, 96 h | Potency, µM (highest dose often 28.7 µM), for inactives: at the highest dose activity change, negative = inhibition, actives largely listed as inhibitors | hit rate 6.9% among 320,000 | AID 504834; note: potency is the fitted concentration of half-maximal effect; % is set by controls: 0 for no effect and ±100 for the full control effect
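96 h incubation, 37 C, 5% CO2, of luciferase-reporter P. falciparum-infected RBCs (2% hematocrit, 0.05% parasitemia final) with test compounds; endpoint luminescence.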
* hit, by the source's call. A selection: hits, their analogues and other compounds. The true share with any hit is near 21%. Unless noted, calls come from the whole dose curve; as a rule, active = well fitted inhibition curve with a large enough effect; inconclusive = small, poorly fitted or top-dose-only effect, or another doubt; inactive = no such curve, though single readings can be large or run the other way.

Cc1ccccc1CC(=O)NCCN1CCOCC1 was read as Shiga inhibitor -6, CHX counter -1, Pf growth 48h 7% and Pf growth 96h inconclusive.
For CC(Oc1ccccc1Cl)C(=O)Nc1ccccc1C(=O)N1CCOCC1 (stereo unspecified) the results were Shiga inhibitor 11, CHX counter -1, Pf growth 48h -7% and Pf growth 96h -6%.
`COc1cc(/C=C(/NC(C)=O)C(=O)O)cc(Cl)c1OCc1ccc(Br)cc1` gave Shiga inhibitor 5, CHX counter 6, Pf growth 48h inconclusive and Pf growth 96h inconclusive.
CCC(=O)NCCc1nc2cc(NC(=O)Nc3ccccc3)ccc2n1C was read as Shiga inhibitor 43*, CHX counter 23, Pf growth 48h 97% and Pf growth 96h 227%.
Screening COc1ccccc1C(=O)NCCOc1ccc(C)c(C)c1 returned Shiga inhibitor 39*, CHX counter 25*, Pf growth 48h inconclusive and Pf growth 96h 40%.
Screening COc1ccc(NC(=O)C2CCCN2S(=O)(=O)c2cccs2)c([N+](=O)[O-])c1 (stereo unspecified) returned Pf growth 48h inconclusive and Pf growth 96h -1%.
CCN1C(=O)[C@H]2[C@@H](c3ccc(-c4ccccc4)cc3)N[C@@](Cc3ccccc3)(C(=O)OC)[C@H]2C1=O was read as Pf growth 48h 10µM* and Pf growth 96h inconclusive.
For Cn1c(SCC(=O)N2CCCCCC2)nc2c(c1=O)SCC2 the results were Shiga inhibitor -13, CHX counter 8, Pf growth 48h -26% and Pf growth 96h 4.7µM*.
Screening Cc1ccc[n+](C(C)C(=O)Nc2ccc(C)c([N+](=O)[O-])c2)c1 (stereo unspecified) returned Shiga inhibitor 9, CHX counter -5, Pf growth 48h inconclusive and Pf growth 96h 12µM*.
For O=C(CCN1C(=O)c2ccccc2S1(=O)=O)NCc1ccco1 the results were Shiga inhibitor -33, CHX counter -1, Pf growth 48h 18% and Pf growth 96h 12µM*.
`CC(C)c1ccc(S(=O)(=O)N2CCC(C(=O)NCc3ccco3)CC2)cc1` gave Pf growth 48h 3.3µM* and Pf growth 96h 2.6µM*.
`CCCCN(C)C(=O)c1cc2cc3cc(OC)ccc3nc2o1` gave Shiga inhibitor 63*, CHX counter 42*, Pf growth 48h inconclusive and Pf growth 96h 30%.
CCOC(=O)N1CCN(C(=O)c2cc3ccccc3o2)CC1 was read as CHX counter -3, Pf growth 48h 9% and Pf growth 96h 41%.
For COc1ccc(S(=O)(=O)NCC(c2ccc(F)cc2)N2CCOCC2)cc1Br (stereo unspecified) the results were Pf growth 48h -11% and Pf growth 96h 57%.
COc1ccc(S(=O)(=O)N(C)c2ccc(C(=O)NCc3ccccn3)cc2)cc1OC was read as Shiga inhibitor -16, CHX counter 1, Pf growth 48h -3% and Pf growth 96h -9%.
Screening Cc1nc(N2CCOCC2)c2c3c(sc2n1)CCC3 returned Shiga inhibitor -16, CHX counter -5, Pf growth 48h 10µM* and Pf growth 96h inconclusive.
`CCCCOc1ccc(C2CCC(C(C)=O)C(C)C2)cc1` (stereo unspecified) gave Shiga inhibitor 62*, CHX counter 51*, Pf growth 48h -13% and Pf growth 96h 212%.
`Cc1ccnc(SCc2cn3c(C)cccc3n2)n1` gave Shiga inhibitor 59, CHX counter 26*, Pf growth 48h -27% and Pf growth 96h -28%.
Cc1ccc(C)n1-c1ccc(-c2ccn[nH]2)cc1 was read as Shiga inhibitor 71*, CHX counter 36*, Pf growth 48h inconclusive and Pf growth 96h inconclusive.
Cc1cc2cc(CNC(=O)c3ccc4c(c3)OCO4)ccc2[nH]1 was read as Shiga inhibitor 66, CHX counter 20*, Pf growth 48h 7% and Pf growth 96h 45%.
`Cc1cc(-c2nnco2)c(C)n1-c1ccc(F)cc1` gave Shiga inhibitor -4, CHX counter 12, Pf growth 48h 64% and Pf growth 96h -3%.
Screening O=C(/C(N=Nc1cccc([N+](=O)[O-])c1)=C(/O)c1ccc(Br)cc1)C(F)(F)F returned Shiga inhibitor 86*, CHX counter 22*, Pf growth 48h inconclusive and Pf growth 96h inconclusive.
